Inconclusive results are not listed. A call without a number means that no potency is given here. Active and inactive are the calls of the source. Calls follow the shape of the dose curve; as a rule, active = well fitted curve in the direction sought with a large enough effect; inconclusive = small, poorly fitted or top-dose-only effect, or another doubt; inactive = no such curve, though single readings can be large; an effect the other way counts as inactive or inconclusive.

The source of these data is PubChem BioAssay (NCATS).
Potency is read from the fitted curve at half-maximal effect.

A short description of the first experiment: S16 Schwann cell viability assay (CellTiter-Glo assay) (AID 624031). Also: nearly all actives have a fitted effect of over 70% in size. To be noted: S16 rat Schwann cells viability, 24 h; series mostly up to 57.5 µM. A digest of the protocol:
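Cells were seeded at 500-750 per well in phenol red-free DMEM with 10% FBS and left overnight. Compounds or DMSO were pinned in, incubation ran 24 h at 37 °C/5% CO2, then CellTiter-Glo reagent was added and luminescence measured.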
In general terms: In ATP-based viability assays light output follows the ATP content of the culture.
`CN1CCC(OC(c2ccccc2)c2ccccc2)CC1`: the Potency entry was “inactive”.
Consider `Cn1c(=O)c2[nH]c(Br)nc2n(C)c1=O`, for which the Potency result was “inactive”.
Same read-out and setting: the value for `O=C(O)C1(C(=O)O)CCC1.[NH2-].[NH2-].[Pt+2]` was “inactive”; that for `Nc1nc(N)c(-c2ccccc2)s1` was “inactive”; that for `C[N+]1(C)CCC(=C(c2ccccc2)c2ccccc2)CC1` was “inactive”.
In the case of `O[C@@H](c1cc(C(F)(F)F)nc2c(C(F)(F)F)cccc12)[C@H]1CCCCN1`, the Potency was 28.7 µM (active).
Regarding `O=C(NCCc1c[nH]c2ccccc12)c1cccnc1`, the Potency entry is “inactive”.
`CCCCc1cc2ccccc2c(OCCN(C)C)n1`: the Potency entry is “inactive”.
On the same count and under the same terms, the value for `CC(=O)Nc1ncc([N+](=O)[O-])s1` was “inactive”; that for `CCOCCn1c(N2CCCN(C)CC2)nc2ccccc21` was “inactive”.
The same measure, in the same setting: the value for `Clc1cccc(C(c2ccc3nc[nH]c3c2)n2ccnc2)c1` (stereo not drawn) was “inactive”; that for `COc1cc(C)nc(-n2nc(C)cc2OC)n1` was “inactive”; that for `CCN(CC)CCOC(=O)C1(c2ccccc2)CCCC1` was “inactive”.
The same measure, in the same setting: under `CN(C)CCC[C@@]1(c2ccc(F)cc2)OCc2cc(C#N)ccc21` stands “inactive”; under `N/C(=N\N=C\c1ccc(Cl)cc1)N/N=C/c1ccc(Cl)cc1`, “inactive”.
Regarding `CCN(CC)CCOc1ccc2c(c1)C(=O)c1cc(OCCN(CC)CC)ccc1-2`, the Potency entry is “inactive”.
`COc1ccc(CN(CCN(C)C)c2ncccn2)cc1`: the Potency result is “inactive”.
For `O=C(CCCN1CC=C(n2c(=O)[nH]c3ccccc32)CC1)c1ccc(F)cc1`, the Potency entry is “inactive”.
Still for that read-out and setting: under `CCc1oc2ccccc2c1C(=O)c1cc(I)c(O)c(I)c1` stands “inactive”; under `CN(C)CCN1C(=O)c2ccccc2N(C)c2ccccc21`, “inactive”.
For `O=C(O)CCNC(=O)c1ccccc1`, the Potency entry is “inactive”.
Regarding `CCCc1ncc(C[n+]2ccccc2C)c(N)n1`, the Potency entry was “inactive”.
On the same count and under the same terms, the value for `CCN(CC)CCNC(=O)c1cc(Br)c(N)cc1OC` was “inactive”.
On the same count and under the same terms, the value for `Cc1cc(NS(=O)(=O)c2ccc(N)cc2)nc(C)n1` was “inactive”; that for `O=C1C(=O)c2ccccc2C(O)=C1C1CCC(c2ccc(Cl)cc2)CC1` (stereo not drawn) was “inactive”.
Still for that read-out and setting: the value for `CCOC(=O)[C@H](CCc1ccccc1)N[C@@H](C)C(=O)N1[C@H](C(=O)O)C[C@H]2CCCC[C@@H]21` was “inactive”; that for `Oc1ccccc1C=NCc1ccccc1` was “inactive”.

A further experiment can be described thus: S16 Schwann cell PMP22 intronic element firefly luciferase assay (AID 624032). Also: nearly all actives have a fitted effect of over 30% in size. The settings on record: S16 rat Schwann cells, PMP22 element FLuc, 24 h; series mostly up to 57.5 µM. A digest of the protocol:
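Rat S16 Schwann cells stably carrying a PMP22 intronic element-driven Fluc reporter were seeded overnight, then exposed to compounds for 24 h at 37 °C. Luminescence was normalized to PTC124 (positive control) and DMSO (0% activity).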
On to `CN1CCC(OC(c2ccccc2)c2ccccc2)CC1`, for which the Potency entry is “inactive”.
On the same count and under the same terms, under `O=C(O)C1(C(=O)O)CCC1.[NH2-].[NH2-].[Pt+2]` stands “inactive”; under `Nc1nc(N)c(-c2ccccc2)s1`, “inactive”; under `C[N+]1(C)CCC(=C(c2ccccc2)c2ccccc2)CC1`, “inactive”.
The same measure, in the same setting: under `O[C@@H](c1cc(C(F)(F)F)nc2c(C(F)(F)F)cccc12)[C@H]1CCCCN1` stands 36.1 µM (active); under `O=C(NCCc1c[nH]c2ccccc12)c1cccnc1`, “inactive”.
On the same count and under the same terms, under `CCCCc1cc2ccccc2c(OCCN(C)C)n1` stands “inactive”; under `CC(=O)Nc1ncc([N+](=O)[O-])s1`, “inactive”; under `CCOCCn1c(N2CCCN(C)CC2)nc2ccccc21`, “inactive”.
Take `Clc1cccc(C(c2ccc3nc[nH]c3c2)n2ccnc2)c1` (stereo not drawn): the Potency result was “inactive”.
Turning to `COc1cc(C)nc(-n2nc(C)cc2OC)n1`, the Potency result is “inactive”.
Regarding `CCN(CC)CCOC(=O)C1(c2ccccc2)CCCC1`, the Potency entry was “inactive”.
The same measure, in the same setting: under `CN(C)CCC[C@@]1(c2ccc(F)cc2)OCc2cc(C#N)ccc21` stands “inactive”; under `N/C(=N\N=C\c1ccc(Cl)cc1)N/N=C/c1ccc(Cl)cc1`, “inactive”.
The same measure, in the same setting: under `CCN(CC)CCOc1ccc2c(c1)C(=O)c1cc(OCCN(CC)CC)ccc1-2` stands 8.09 µM (active); under `COc1ccc(CN(CCN(C)C)c2ncccn2)cc1`, “inactive”.
Consider `O=C(CCCN1CC=C(n2c(=O)[nH]c3ccccc32)CC1)c1ccc(F)cc1`, for which the Potency result was “inactive”.
Regarding `CN(C)CCN1C(=O)c2ccccc2N(C)c2ccccc21`, the Potency result is “inactive”.
For the compound `O=C(O)CCNC(=O)c1ccccc1`, the Potency entry is “inactive”.
For `CCCc1ncc(C[n+]2ccccc2C)c(N)n1`, the Potency entry is “inactive”.
Same read-out and setting: the value for `NCc1ccccc1Sc1ccccc1CO` was “inactive”; that for `Cc1cc(NS(=O)(=O)c2ccc(N)cc2)nc(C)n1` was “inactive”; that for `CCNC(=O)/C=C/c1cccc(Br)c1` was “inactive”.
On the same count and under the same terms, under `CCOC(=O)[C@H](CCc1ccccc1)N[C@@H](C)C(=O)N1[C@H](C(=O)O)C[C@H]2CCCC[C@@H]21` stands “inactive”; under `CN1CCN(C2=Nc3ccccc3Sc3ccc(Cl)cc32)CC1`, “inactive”.
The same measure, in the same setting: under `Oc1ccccc1C=NCc1ccccc1` stands “inactive”.
